Assay results: PubChem BioAssay (EPA / NIEHS)
The source made the active and inactive calls. How the source made its calls: active means hit-call score of the fitted dose curve at least 0.9, where 1 is the maximum; inactive means score below 0.9.

Legend:
[1] = biological target: Transcription factor E2F1 (Homo sapiens) (UniProt Q01094); test: ATG_E2F_CIS: Attagene CIS-FACTORIAL HepG2 Assay for human E2F Transcription Factor 1 (AID 2282935); conditions: HepG2 Attagene cis-reporter, E2F reporter RNA transcripts; actives raise or lower the signal
Method in brief: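 Transient MRTU transfection of HepG2; 24 h compound exposure; RNA → oligo(dT) RT → PCR → FAM label → HpaI cut → CE fluorescence. Gain/loss of signal fit against DMSO.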

[2] = ATG_E_Box_CIS: Attagene CIS-FACTORIAL HepG2 Assay for human Enhancer Box (E-box) (AID 2282936); conditions: HepG2 E-box cis-reporter transcription, actives raise or lower the signal
Method in brief: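 Transiently transfected HepG2, endogenous TF-driven reporters, 24 h dosing. Readout: RT-PCR plus capillary electrophoresis of fluorescent reporter fragments. Gain or loss of signal fitted bidirectionally against DMSO baseline.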

[3] = ATG_M_61_CIS: Attagene CIS-FACTORIAL HepG2 Assay for M61 Transcription Factor (Internal Marker) (AID 2282937); conditions: HepG2 Attagene CIS-FACTORIAL M61 internal marker reporter; actives raise or lower the signal
Method in brief: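 Transfect HepG2 with MRTUs; dose 24 h; isolate RNA; reverse-transcribe with DNase I treatment; PCR-amplify, FAM-label and cut with HpaI for 2 h at 37 C; resolve by CE. Bidirectional fitting against DMSO.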

[4] = ATG_EGR_CIS: Attagene CIS-FACTORIAL HepG2 Assay for human Early Growth Response 1 (EGR1) (AID 2282938); conditions: HepG2 Attagene CIS-FACTORIAL EGR reporter mRNA; actives raise or lower the signal
Method in brief: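 After a 24 h treatment of transiently transfected HepG2 cells, total RNA was reverse-transcribed and reporter sequences PCR-amplified, labelled and run on capillary electrophoresis. Reporters sit under cis-regulatory promoters sensing endogenous factors.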

[5] = ATG_M_19_CIS: Attagene CIS-FACTORIAL HepG2 Assay for M19 Transcription Factor (Internal Marker) (AID 2282939); conditions: HepG2 Attagene CIS-FACTORIAL M19 internal marker reporter; actives raise or lower the signal
Method in brief: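 Following a 24 h exposure, RNA from transfected HepG2 cells was reverse-transcribed, PCR-amplified with reporter-specific primers, end-labelled with 6-FAM and HpaI-digested before capillary separation. Values represent gain or loss versus DMSO.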

[6] = ATG_ERE_CIS: Attagene CIS-FACTORIAL HepG2 Assay for Estrogen Response Element (ERE) (AID 2282940); conditions: HepG2 ERE cis-reporter, Attagene RNA transcript; actives raise or lower the signal
Method in brief: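 HepG2, transient cis-reporter units, 24 h exposure. RNA isolated, oligo(dT) RT, reporter-specific PCR, FAM extension, HpaI cut, CE detection. Gain/loss-of-signal vs DMSO.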

[7] = ATG_Ets_CIS: Attagene CIS-FACTORIAL HepG2 Assay for human Erythroblast Transformation Specific (ETS) (AID 2282941); conditions: HepG2 ETS cis-reporter transcription, actives raise or lower the signal
Method in brief: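 Endogenous transcription factor activity read as reporter mRNA via RT-PCR and capillary electrophoresis, with gain or loss fitted bidirectionally against DMSO. Human HepG2 liver cells, transiently transfected CIS reporter constructs, 24 h exposure.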

[8] = biological target: Hepatocyte nuclear factor 3-beta (Homo sapiens) (UniProt Q9Y261); test: ATG_FoxA2_CIS: Attagene CIS-FACTORIAL HepG2 Assay for human Forkhead box A2 (FOXA2) (AID 2282942); conditions: HepG2 cis-reporter transcription factor activity, 24 h; actives raise or lower the signal
Method in brief: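 24 h dosing of HepG2 bearing cis-reporter constructs; mRNA readout by RT-PCR/CE fluorescence; bidirectional fit, DMSO baseline.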

[9] = ATG_GATA_CIS: Attagene CIS-FACTORIAL HepG2 Assay for human GATA Binding Protein (AID 2282944); conditions: HepG2 GATA cis-element reporter, Attagene multiplex mRNA; actives raise or lower the signal
Method in brief: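 DMSO serves as negative control and baseline for bidirectional fitting of reporter mRNA changes. HepG2 cells bearing transiently transfected cis-promoter reporters were exposed 24 h; transcripts detected via RT-PCR and capillary electrophoresis.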

[10] = ATG_GLI_CIS: Attagene CIS-FACTORIAL HepG2 Assay for human Zinc Finger Protein GLI1 (AID 2282945); conditions: HepG2, Attagene cis-factorial reporter mRNA, GLI element; actives raise or lower the signal
Method in brief: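 Transiently transfected HepG2 cells report endogenous transcription factor activity via cis-element-driven reporter units. After 24 h compound exposure, reporter mRNA was measured by RT-PCR with capillary electrophoresis; bidirectional fitting against DMSO baseline.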

[11] = biological target: Bile acid receptor (Homo sapiens) (UniProt Q96RI1); test: ATG_IR1_CIS: Attagene CIS-FACTORIAL HepG2 Assay for human Nuclear Receptor Subfamily 1 Group H Member 4 (NR1H4), IR1 submotif (AID 2282946); conditions: IR1 reporter transcription, actives raise or lower the signal
Method in brief: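 Fluorescence of capillary-separated, HpaI-digested RT-PCR reporter products gave IR1-element mRNA induction in HepG2 cells 24 h after dosing. Endogenous transcription factors drove the cis-regulated reporters; activity was fitted bidirectionally against DMSO.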

[12] = ATG_GRE_CIS: Attagene CIS-FACTORIAL HepG2 Assay for human Glucocorticoid Response Elements (GRE) (AID 2282947); conditions: HepG2 GRE cis-reporter, Attagene multiplex mRNA; actives raise or lower the signal
Method in brief: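 Read-out: fluorescent reporter-transcript fragments separated by capillary electrophoresis after RT-PCR. Transiently transfected HepG2 cells carrying cis-element-driven reporter units were dosed for 24 h; gain or loss of signal fitted against DMSO control.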

[13] = ATG_ISRE_CIS: Attagene CIS-FACTORIAL HepG2 Assay for human Interferon Regulatory Factor 1 (IRF1) binding to an Interferon-Stimulated Response Element (ISRE) (AID 2282948); conditions: HepG2 ISRE cis-reporter (Attagene), mRNA transcription readout; actives raise or lower the signal
Method in brief: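 Endogenous transcription factor activity read as reporter transcript abundance via RT-PCR and capillary electrophoresis. HepG2 cells transiently transfected, 24 h chemical exposure. Gain or loss fitted against DMSO baseline.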

[14] = ATG_M_06_CIS: Attagene CIS-FACTORIAL HepG2 Assay for M06 Transcription Factor (Internal Marker) (AID 2282950); conditions: HepG2 Attagene CIS-FACTORIAL M06 internal marker reporter; actives raise or lower the signal
Method in brief: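 Fluorescence-labelled RT-PCR products from cis-promoter reporter units, cut with HpaI and resolved by capillary electrophoresis, give the signal. Cells are human HepG2, dosed for 24 h. Serves as background control, fitted relative to DMSO.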

[15] = biological target: Hypoxia-inducible factor 1-alpha (Homo sapiens) (UniProt Q16665); test: ATG_HIF1a_CIS: Attagene CIS-FACTORIAL HepG2 Assay for human Hypoxia Inducible Factor 1 (HIF1A) (AID 2282951); conditions: HepG2 Attagene cis-factorial HIF1a reporter transcription; actives raise or lower the signal
Method in brief: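 After 24 h chemical exposure of reporter-transfected HepG2 cells, reporter cDNA was PCR-amplified, labelled by 6-FAM primer extension (2 min 95 C, 20 s 68 C, 10 min 72 C), HpaI-cut (2 h, 37 C) and analysed by CE.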

[16] = biological target: Hepatocyte nuclear factor 6 (Homo sapiens) (UniProt Q9UBC0); test: ATG_HNF6_CIS: Attagene CIS-FACTORIAL HepG2 Assay for human Hepatocyte Nuclear Factor 6 (HNF6) (AID 2282952); conditions: HepG2 Attagene cis-factorial HNF6 reporter transcription; actives raise or lower the signal
Method in brief: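 Twenty-four-hour chemical treatment of reporter-transfected HepG2 cells precedes RNA isolation, DNase-treated reverse transcription and PCR of reporter sequences. Labelled fragments are sized by capillary electrophoresis and fitted bidirectionally versus DMSO.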

[17] = biological target: Heat shock factor protein 1 (Homo sapiens) (UniProt Q00613); test: ATG_HSE_CIS: Attagene CIS-FACTORIAL HepG2 Assay for human Heat Shock Transcription Factor 1 (HSE) (AID 2282953); conditions: HepG2 HSE cis-reporter, Attagene RNA transcription; actives raise or lower the signal
Method in brief: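 After a 24 h incubation with test chemical, transfected HepG2 cells were harvested for RNA; reporter transcripts were measured by RT-PCR and capillary electrophoresis. Values reflect gain or loss of signal relative to DMSO.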

[18] = ATG_MRE_CIS: Attagene CIS-FACTORIAL HepG2 Assay for human Metal Responsive Element (MRE) (AID 2282954); conditions: HepG2 MRE cis-reporter transcription, Attagene multiplex; actives raise or lower the signal
Method in brief: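 RT-PCR/capillary electrophoresis readout of reporter mRNA, 24 h post-dosing, in HepG2 cells transfected with multiplexed cis-regulated reporter constructs. Gain or loss of signal fitted bidirectionally against DMSO baseline.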

[19] = ATG_FoxO_CIS: Attagene CIS-FACTORIAL HepG2 Assay for human Forkhead box O (FoxO) (AID 2282943); conditions: HepG2 Attagene cis-reporter, FoxO element, mRNA; actives raise or lower the signal
Method in brief: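 Transfected HepG2 reporter cells exposed to test chemical for 24 h; reporter RNA measured by reverse transcription, PCR and fluorescent capillary electrophoresis; curves fitted for increases and decreases against DMSO.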

[20] = ATG_M_32_CIS: Attagene CIS-FACTORIAL HepG2 Assay for M32 Transcription Factor (Internal Marker) (AID 2282949); conditions: HepG2 Attagene cis-factorial M32 reporter, mRNA; actives raise or lower the signal;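 further: background control marker of the multiplexed CIS panel rather than a real target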
Method in brief: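 Transient MRTU transfection of HepG2; 24 h compound treatment; TriZol RNA, oligo(dT) RT, reporter PCR, 6-FAM primer extension, HpaI cut, CE. Gain/loss of signal vs DMSO.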

Measured: outcome

Sequence of Transcription factor E2F1 (Homo sapiens) (Q01094 whole entry, looked up): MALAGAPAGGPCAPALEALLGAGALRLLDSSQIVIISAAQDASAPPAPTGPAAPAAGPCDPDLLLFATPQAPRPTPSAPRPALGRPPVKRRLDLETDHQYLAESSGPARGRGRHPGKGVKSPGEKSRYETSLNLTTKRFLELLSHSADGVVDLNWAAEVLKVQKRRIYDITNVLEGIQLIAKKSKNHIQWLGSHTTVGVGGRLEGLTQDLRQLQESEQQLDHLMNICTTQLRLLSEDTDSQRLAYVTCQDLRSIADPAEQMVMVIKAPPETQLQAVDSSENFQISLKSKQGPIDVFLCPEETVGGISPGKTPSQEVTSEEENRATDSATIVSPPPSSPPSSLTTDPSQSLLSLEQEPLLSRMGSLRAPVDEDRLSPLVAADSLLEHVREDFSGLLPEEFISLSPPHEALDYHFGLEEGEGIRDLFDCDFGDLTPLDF
Sequence of Hepatocyte nuclear factor 3-beta (Homo sapiens) (Q9Y261 whole entry, looked up): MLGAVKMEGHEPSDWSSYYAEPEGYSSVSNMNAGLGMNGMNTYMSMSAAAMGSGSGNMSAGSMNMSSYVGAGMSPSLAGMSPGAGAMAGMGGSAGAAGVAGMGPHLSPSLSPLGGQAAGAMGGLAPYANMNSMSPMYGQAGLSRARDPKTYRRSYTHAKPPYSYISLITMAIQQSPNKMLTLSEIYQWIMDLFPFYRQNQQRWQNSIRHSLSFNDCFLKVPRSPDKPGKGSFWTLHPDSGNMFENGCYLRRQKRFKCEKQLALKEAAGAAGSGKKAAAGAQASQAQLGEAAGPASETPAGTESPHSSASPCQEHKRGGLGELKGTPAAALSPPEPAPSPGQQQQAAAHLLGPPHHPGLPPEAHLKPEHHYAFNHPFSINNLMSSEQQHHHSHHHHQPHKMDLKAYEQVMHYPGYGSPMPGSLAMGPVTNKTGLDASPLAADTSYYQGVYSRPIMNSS
Sequence of Hepatocyte nuclear factor 6 (Homo sapiens) (Q9UBC0 whole entry, looked up, the tested form may be a part): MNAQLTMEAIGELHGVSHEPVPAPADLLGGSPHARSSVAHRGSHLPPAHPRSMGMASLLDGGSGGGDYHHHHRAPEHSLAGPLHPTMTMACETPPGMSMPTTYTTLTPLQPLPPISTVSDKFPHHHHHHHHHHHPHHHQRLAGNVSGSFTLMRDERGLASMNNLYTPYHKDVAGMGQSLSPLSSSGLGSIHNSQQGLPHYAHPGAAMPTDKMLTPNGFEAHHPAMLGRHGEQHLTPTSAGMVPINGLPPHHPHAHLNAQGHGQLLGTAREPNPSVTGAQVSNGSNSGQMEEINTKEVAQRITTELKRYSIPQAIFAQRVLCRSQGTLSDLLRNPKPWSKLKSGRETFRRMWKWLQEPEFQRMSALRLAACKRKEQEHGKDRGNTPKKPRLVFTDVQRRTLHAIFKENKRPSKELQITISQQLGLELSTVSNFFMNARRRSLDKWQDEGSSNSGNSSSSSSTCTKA
Sequence of Heat shock factor protein 1 (Homo sapiens) (Q00613 whole entry, looked up): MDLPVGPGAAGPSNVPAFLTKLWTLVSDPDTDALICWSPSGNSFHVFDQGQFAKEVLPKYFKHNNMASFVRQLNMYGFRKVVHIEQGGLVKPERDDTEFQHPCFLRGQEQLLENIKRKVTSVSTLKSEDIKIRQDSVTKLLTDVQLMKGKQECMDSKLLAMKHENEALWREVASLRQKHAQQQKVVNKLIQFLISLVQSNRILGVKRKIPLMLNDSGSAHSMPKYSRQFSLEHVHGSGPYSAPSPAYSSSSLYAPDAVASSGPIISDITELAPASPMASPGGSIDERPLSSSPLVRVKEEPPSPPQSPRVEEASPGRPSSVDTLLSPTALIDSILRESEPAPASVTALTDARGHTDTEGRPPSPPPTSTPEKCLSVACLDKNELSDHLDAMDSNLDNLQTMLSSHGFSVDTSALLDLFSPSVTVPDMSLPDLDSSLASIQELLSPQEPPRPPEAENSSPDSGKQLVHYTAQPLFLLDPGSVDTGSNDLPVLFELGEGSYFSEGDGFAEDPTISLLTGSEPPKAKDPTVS
Sequence of Hypoxia-inducible factor 1-alpha (Homo sapiens) (Q16665 whole entry, looked up): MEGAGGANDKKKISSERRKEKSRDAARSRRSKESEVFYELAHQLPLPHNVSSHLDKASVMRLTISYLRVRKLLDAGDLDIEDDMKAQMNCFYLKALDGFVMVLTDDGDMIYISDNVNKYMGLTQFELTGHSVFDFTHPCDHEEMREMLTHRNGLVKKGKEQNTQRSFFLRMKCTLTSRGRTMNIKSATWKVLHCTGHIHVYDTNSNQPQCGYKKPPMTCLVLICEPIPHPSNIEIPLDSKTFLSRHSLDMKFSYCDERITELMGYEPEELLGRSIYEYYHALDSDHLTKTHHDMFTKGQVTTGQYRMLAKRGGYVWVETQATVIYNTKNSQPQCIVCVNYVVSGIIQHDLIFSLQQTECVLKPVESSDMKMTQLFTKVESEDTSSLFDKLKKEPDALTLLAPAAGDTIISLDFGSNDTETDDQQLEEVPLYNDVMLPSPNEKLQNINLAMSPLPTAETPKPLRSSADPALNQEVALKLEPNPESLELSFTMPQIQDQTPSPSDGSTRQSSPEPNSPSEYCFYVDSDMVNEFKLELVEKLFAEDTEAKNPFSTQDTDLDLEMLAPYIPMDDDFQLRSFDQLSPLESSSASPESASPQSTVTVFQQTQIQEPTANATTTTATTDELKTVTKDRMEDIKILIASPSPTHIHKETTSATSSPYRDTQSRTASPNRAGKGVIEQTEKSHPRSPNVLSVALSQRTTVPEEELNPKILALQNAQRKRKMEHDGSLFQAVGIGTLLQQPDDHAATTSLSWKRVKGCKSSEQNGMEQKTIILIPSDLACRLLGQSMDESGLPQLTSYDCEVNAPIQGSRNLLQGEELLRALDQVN
Sequence of Bile acid receptor (Homo sapiens) (Q96RI1 whole entry, looked up): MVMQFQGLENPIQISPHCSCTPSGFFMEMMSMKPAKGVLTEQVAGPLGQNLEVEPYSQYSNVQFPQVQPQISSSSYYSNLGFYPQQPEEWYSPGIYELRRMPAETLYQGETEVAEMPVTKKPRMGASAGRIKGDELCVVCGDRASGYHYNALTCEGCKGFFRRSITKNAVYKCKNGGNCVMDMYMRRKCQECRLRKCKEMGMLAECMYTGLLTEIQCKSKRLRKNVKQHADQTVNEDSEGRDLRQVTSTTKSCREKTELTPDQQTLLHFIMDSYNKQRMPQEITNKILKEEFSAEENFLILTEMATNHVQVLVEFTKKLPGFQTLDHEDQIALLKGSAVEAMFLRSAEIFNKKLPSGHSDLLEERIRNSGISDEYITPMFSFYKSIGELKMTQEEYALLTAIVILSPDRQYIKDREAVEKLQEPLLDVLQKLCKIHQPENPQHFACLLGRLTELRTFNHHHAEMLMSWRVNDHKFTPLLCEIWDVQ

CC(=O)OC1CCCCC1
not listed: [19] | [20]
inactive: all other assays above

CC(=O)OC/C=C(/C)CCC=C(C)C
not listed: [11] | [12] | [17]
inactive: all other assays above

C=C(C)[C@@H]1CC=C(C)CC1
not listed: [11] | [12] | [15] | [17]
inactive: all other assays above

CC=C(C)C=CC=C(C)C
not listed: [11] | [15] | [19] | [20]
inactive: all other assays above
